Assay results taken from PubChem BioAssay (NCI).
This is part of a sample that, as a whole, favours compounds with a hit. Of some 83,000 tested, about 20% had one in any assay.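 Values shown are percent growth following 48 h exposure of cells in 96-well plates to a single concentration of compound; below 10 was considered active.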 Values without a mark were called inactive. Activity calls are given as the source filed them.

Assays:
Assay in all cases: NCI-60 one-dose screen, 48 h (100 = growth as untreated, 0 = no growth, -100 = all killed)
Settings in all cases: 10 µM unless noted
NCI-H23 lung = test system: NCI-H23 lung
NCI-H322M lung = test system: NCI-H322M lung
HOP-62 NSCLC = test system: HOP-62 NSCLC
NCI-H460 lung = test system: NCI-H460 lung
HOP-92 NSCLC = test system: HOP-92 NSCLC
NCI-H522 lung = test system: NCI-H522 lung
A549/ATCC NSCLC = test system: A549/ATCC NSCLC
786-0 renal = test system: 786-0 renal
DU-145 prostate = test system: DU-145 prostate
K-562 leukemia = test system: K-562 leukemia
MALME-3M melanoma = test system: MALME-3M melanoma
MDA-MB-231 breast = test system: MDA-MB-231 breast
RXF 393 renal = test system: RXF 393 renal
SF-268 CNS = test system: SF-268 CNS
SF-295 CNS = test system: SF-295 CNS
SF-539 CNS = test system: SF-539 CNS
UACC-257 melanoma = test system: UACC-257 melanoma
M14 melanoma = test system: M14 melanoma
HCT-15 colon = test system: HCT-15 colon
COLO 205 colon = test system: COLO 205 colon

SMILES | growth (NCI-H23 lung) | growth (NCI-H322M lung) | growth (HOP-62 NSCLC) | growth (NCI-H460 lung) | growth (HOP-92 NSCLC) | growth (NCI-H522 lung) | growth (A549/ATCC NSCLC) | growth (786-0 renal) | growth (DU-145 prostate) | growth (K-562 leukemia) | growth (MALME-3M melanoma) | growth (MDA-MB-231 breast) | growth (RXF 393 renal) | growth (SF-268 CNS) | growth (SF-295 CNS) | growth (SF-539 CNS) | growth (UACC-257 melanoma) | growth (M14 melanoma) | growth (HCT-15 colon) | growth (COLO 205 colon)
Cn1cc(-c2ccc3ncc(-c4ccc(CC(=O)Nc5cc(C(C)(C)C)no5)cc4)nc3c2)cn1 | 36.6% | 20.6% | 42.5% | 22.8% | 46.3% | 41.6% | 33.7% | 39.2% | 34.3% | 22.5% | 25% | 28.7% | 32.3% | 36% | 47.2% | 27.3% | 61.2% | 34.6% | 16.3% | 
Cc1ccc(C2CC(c3ccc(Nc4nc(NCCO)nc(Nc5ccc(Cl)cc5)n4)cc3)=NN2c2cc(Cl)cc(Cl)c2)cc1 (stereo not given) | 92.5% | 85% | 82.8% | 98.9% | 101% | 104% | 94.2% | 102% | 112% | 99.9% | 102% | 91.3% | 88.6% | 79.7% | 100% | 92.4% | 101% | 121% | 99.3% | 
O=C(/C=C/c1ccc(C(F)(F)F)cc1)c1ccc(Nc2nc(NCCO)nc(Nc3ccc(Cl)cc3)n2)cc1 | 76.4% | 86.1% | 53.2% | 28.7% | 70.5% | 65.3% | 26.6% | -41% (active) | 58% | 12.5% | 96.3% | 59.3% | 42.8% | 50.6% | 79.6% | 51.3% | 92.1% | 54.7% | 6.59% (active) | 
O=C(/C=C/c1ccc(Cl)cc1)c1ccc(Nc2nc(NCCO)nc(Nc3ccc(Cl)cc3)n2)cc1 | 87.6% | 86.7% | 80.3% | 54.3% | 63.1% | 77.8% | 51.2% | 26.9% | 67.7% | 37.6% | 90.3% | 62.4% | 54.3% | 60.2% | 87.2% | 64.8% | 95.8% | 64.1% | 25.9% | 
O=C(Cn1cc(COc2ncnc3c2cnn3-c2ccccc2)nn1)Nc1cccc2ccccc12 | 89% | 93.2% | 90.5% | 93.7% | 82.3% | 81.1% | 92.3% | 103% | 97.9% | 94.6% | 93.6% | 95% | 94.8% | 92.6% | 99.4% | 90% | 95.9% | 105% | 96.9% | 
CCOC(=O)c1cc2c(n1Cc1cc(OC)c(OC)c(OC)c1)-c1oncc1CCC2 | 21.5% | 50.7% | 39.8% | 5.74% (active) | 129% | 5.14% (active) |  | 39.5% | 13% | 6.98% (active) | 43.9% | 12.3% | 26.9% | 46.1% |  | -7.45% (active) | 70.7% | 18% | 16.9% | -39.9% (active)
CCCC(c1nnnn1C1CCCCC1)N1CCN(C(=O)c2ccco2)CC1 (stereo not given) | 71% | 97.5% | 79.2% | 40.6% | 47.6% | 62.5% |  | 74.9% | 69.7% | 9.87% (active) | 53.2% | 63.9% | 65.1% | 60.8% |  | 65.7% | 82.5% | 30.5% | 45.5% | 73.4%
Cn1c(/C=C(\C#N)c2cccc(C(F)(F)F)c2)nc2c(N3CCOCC3)nc(Cl)nc21 | 16% | 63.1% | 34.1% | 26.7% | -77.4% (active) | -56% (active) | 33.6% | -74.2% (active) | -80.3% (active) | -12.2% (active) | -21.8% (active) | -70.1% (active) | -92.2% (active) | -50.8% (active) | 85.1% | -79.9% (active) | -64.5% (active) | -77.3% (active) | -37.3% (active) | 
Cn1c(/C=C(\C#N)c2ccccc2)nc2c(N3CCOCC3)nc(Cl)nc21 | 17.5% | 65.9% | 38% | 18.1% | -75.6% (active) | -57.5% (active) | 30.4% | -71.4% (active) | -72.4% (active) | -13.8% (active) | -51.2% (active) | -80.3% (active) | -86.3% (active) | -66.2% (active) | 85.1% | -88% (active) | -61.5% (active) | -62.5% (active) | -66.8% (active) | 
NCCNc1nc2ccccc2c2c(=O)c3cc(F)cc(Cl)c3sc12 | 75.4% | -27.1% (active) | -51.7% (active) | -90% (active) | 40.8% | -44.8% (active) | -72.9% (active) | -90.4% (active) | -92.6% (active) | -62.7% (active) | 89.6% | -79.2% (active) | 67% | -42.4% (active) | 98.2% | 58.6% | 103% | -76.6% (active) | -83.4% (active) | 
O=S(=O)(c1ccccc1)n1cc2c(c1-c1ccccc1)CCc1sc(Nc3ccccc3)nc1-2 | 92.8% | 75.6% | 112% | 86.6% | 86.6% | 77.7% |  | 89.7% | 90.1% | 63.7% | 105% | 79.4% | 87% | 86.7% |  | 106% | 96.5% | 87.8% | 83.8% | 103%
O=C(Nc1ccc(N2CCNCC2)cc1)c1[nH]ncc1Nc1ncnc2sc3c(c12)CCC3 | -68.6% (active) | -33.2% (active) | -76.2% (active) | -81.8% (active) | -56.7% (active) | -50.3% (active) |  | -81.4% (active) | -92.4% (active) | -62.7% (active) | -75.9% (active) | -84.9% (active) | -90.8% (active) | -72.3% (active) | -77.2% (active) | -98.8% (active) | 26% | -91.1% (active) | -85.7% (active) | -77.2% (active)
COc1ccc2occ(C3=C(c4c[nH]c5ccccc45)C(=O)NC3=O)c2c1 | 62.2% | 79% | 41.6% | 22.5% | 67.2% | 33% | 40.8% | 74.7% | 92.1% | 21.6% | 46.7% | 28% | 34.5% | 52% | 35.6% | 51.8% | 76.3% | 27.3% | 24.1% | 
O=C(NCc1ccccc1)C1CN(c2ccc(Cl)cc2)N(c2ccc(Cl)cc2)C1=O (stereo not given) | 94% | 95.8% | 74.6% | 85.6% | 86.5% | 65.6% | 69.6% | 99.3% | 97.5% | 35.1% | 73.8% | 91.3% | 81.1% | 82.4% | 76.3% | 93.4% | 79.4% | 74.9% | 59.5% | 
O=C(c1nc2ccccc2[nH]1)C1C(c2cccc([N+](=O)[O-])c2)C2CC3CCCCC3N2[C@@]12C(=O)Nc1cc(Cl)ccc12 (stereo not given in full) | 37.3% | 42.2% | 48.1% | 9.08% (active) | 16.9% | 52.4% |  | 25.6% | 27% | 24.2% | 29.3% | 18.6% | -52.5% (active) | 39.9% | 24.8% | 48.4% | 43.5% | 21.5% | 20.9% | 12.6%
CCOC(=O)c1cnc2c(C)cccc2c1Nc1ccc(C(C)=O)cc1 | 32.1% | 42.7% | -76.6% (active) | -68.6% (active) | -1.13% (active) | -78.5% (active) |  | 8.84% (active) | 22% | -21.5% (active) | -81% (active) | 11.2% | -54.5% (active) | 43.5% | -82.2% (active) | -44.9% (active) | -58.4% (active) | -67.6% (active) | 0.0229% (active) | -91.5% (active)
O=C(Nc1ccc(I)cc1F)c1cc(Br)ccc1O | 3.44% (active) | 7.16% (active) | -5.03% (active) | 2.62% (active) | -10.8% (active) | -7.93% (active) |  | 1.97% (active) | 14.2% | 8.5% (active) | -27.4% (active) | -21.2% (active) | 2.4% (active) | 7.21% (active) | -64.9% (active) | 0.872% (active) | -18.2% (active) | -10.4% (active) | 0.459% (active) | 46.9%
